Screening results from PubChem BioAssay.
Abeta yeast res: qHTS for compounds that reverse cellular toxicity of Amyloid beta (A-beta) peptide in yeast: Primary Screen. 410,000 compounds, 0.063% hits. yeast expressing A-beta42, growth rescue, OD600, 48 h; response scale: 0% DMSO, 100% iron-clioquinol control. Potency, µM (highest dose often 46.1 µM), most hits filed as activators. AID 1347071, 2019; also: potency is read from the fitted curve at half-maximal effect; nearly all actives have a fitted effect of over 55% in size
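Yeast A-beta toxicity model in growth medium with pinned compounds, 48 h at 30 C; growth read as absorbance at 600 nm. Normalized to FeCl3/clioquinol equimolar mix (positive) and DMSO (negative).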
TDP43 rescue: qHTS of TDP-43 Inhibitors; TDP-43 expressing yeast growth rescue, BacTiter-Glo, 24 h; Potency, µM (titrated, usually from 46.1 µM), for the others: top-dose growth rescue (activation), most hits filed as activators; 410,000 compounds, 1.8% hits; also: potency is read from the fitted curve at half-maximal effect; % of control where 0% means no effect; nearly all actives have a fitted effect of over 50% in size
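Yeast expressing TDP-43 (pregrown in raffinose, seeded at OD600=0.02 in galactose medium) exposed to compounds 24 hr at 30 deg C. Growth read by BacTiter-Glo luminescence; rescue of toxicity appears as increased signal.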
FUS suppressor: qHTS for Suppressors of FUS Proteinopathy: Primary screen using FUS-linked yeast assay. AID 1347120, 2019. Potency, µM (highest dose often 76.6 µM), hits mostly activators. S. cerevisiae FUS-expressing, growth rescue, OD600, 24 h. 390,000 compounds, 0.24% hits;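 also: potency is read from the fitted curve at half-maximal effect; plate controls were DMSO vehicle for no effect and reference control for full effect; nearly all actives have a fitted effect of over 55% in size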
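Yeast FUS proteinopathy model; galactose-induced FUS (2%), starting OD 0.005. Cpds in dilution series, 24hr, 30C, 99% humidity. Abs 600 nm growth. Pos ctrl CP55940 (top 92uM final); neg ctrl DMSO.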
Mm-Cpn inhibitor: Inhibitors of TCP-1 ring complex (TRiC) of Methanococcus maripaludis (MmCpn): qHTS | Chaperonin Mm-Cpn (Methanococcus maripaludis) | purified Mm-Cpn ATPase, ADP Transcreener TR-FRET | Potency, µM (series often up to 76.9 µM), inactives show top-dose activity, negative = inhibition, most hits filed as inhibitors | 330,000 compounds, 0.031% hits; also: potency is read from the fitted curve at half-maximal effect; % is scaled to controls: 0 for no effect and ±100 for the full control effect; nearly all actives have a fitted effect of over 80% in size
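TR-FRET (320 nm excitation; 590 and 665 nm emission) reports ADP made from 10 uM ATP by 25 nM enzyme; compounds were preincubated 10 min, reaction run 30 min, both at 37°C.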
aSyn yeast inh: qHTS of alpha-syn Inhibitors; Yeast expressing alpha-synuclein, growth rescue, BacTiter-Glo, 24 h; Potency, µM (series often up to 46.1 µM), for inactives: at the top dose growth rescue (activation), actives largely listed as activators; 370,000 compounds, 0.14% hits; also: potency is read from the fitted curve at half-maximal effect; % of control where 0% means no effect; nearly all actives have a fitted effect of over 65% in size
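Screening used galactose-induced yeast with toxic alpha-synuclein levels, exposed to compound for 24 hr at 30 deg C. Cell growth, read with BacTiter-Glo luminescence, gave the measured signal.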
CCT chaperon mod: High-Throughput Screening for Modulators of Cytosolic Chaperonin Activity; purified chaperonin ATPase assay, HTRF ADP detection, 30 min; activity change, % (test concentration not listed), hits read low; 360,000 compounds, 0.3% hits; in the data active = activity change below about -30%; also: % is scaled to controls: 0 for no effect and ±100 for the full control effect
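We incubate TRiC, 40 or 20 nM final, with library compounds at 76 uM and 10 uM ATP for 30 min at 37 °C. ADP formed is detected with Transcreener HTRF reagents after 30 min at room temperature.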
* marks the source's active call; other numbers are inactive results; i = inactive; ? = inconclusive; / = no result given. Sampled rows, rich in hits. Any-hit rate of the full collection: about 2.3%. Unless noted, calls follow the shape of the dose curve; as a rule, active = well fitted curve in the direction sought with a large enough effect; inconclusive = small, poorly fitted or top-dose-only effect, or another doubt; inactive = no such curve, though single readings can be large; an effect the other way counts as inactive or inconclusive.

SMILES	Abeta yeast res	TDP43 rescue	FUS suppressor	Mm-Cpn inhibitor	aSyn yeast inh	CCT chaperon mod
NC(=S)Nc1cccc(-c2n[nH]c(=S)o2)c1	i	-29%	i	?	-3%	1
NC(=O)C1CCN(c2nc(-c3ccccc3Cl)cs2)CC1	/	/	/	2%	/	/
COc1ccccc1-c1noc2ncnc(Nc3cccc(C)c3C)c12	i	18µM*	i	0%	7%	-2
Oc1ccc2ccccc2c1SSc1c(O)ccc2ccccc12	/	/	/	/	-66%	/
CC(=O)Nc1ccc(-c2ccnc3c2CC(C)(C(=O)Nc2ccc(Cl)c(C(F)(F)F)c2)O3)cc1 (configuration not stated)	i	35µM*	?	/	-35%	1
C/C(=N/Nc1ncc(Br)cn1)c1ccc(Br)cc1	i	28µM*	i	0%	7%	-2
CC(C)(C)OC(=O)NCc1ccc(NC(=O)c2nc[nH]c2C(=O)NCCN(CCNC(=O)c2[nH]cnc2C(=O)Nc2ccc(CNC(=O)OC(C)(C)C)cc2)CCNC(=O)c2[nH]cnc2C(=O)Nc2ccc(CNC(=O)OC(C)(C)C)cc2)cc1	i	19%	8.9µM*	2%	-1%	1
CNc1c(C(=O)O)ccc2c1C(=O)c1ccccc1C2=O	i	-9%	i	-2%	-7%	0
CCOc1ccc(CNC(=O)c2ccc(Sc3ccc(C)cc3)c(NC(C)=O)c2)cc1OC	i	?	?	-11%	5%	0
Cc1cc(Br)c(OCc2ccc(C(=O)N/N=C3\CC4CC=CC34)cc2)c(Br)c1 (configuration not stated)	i	25µM*	i	-9%	10%	-10
CCCCOc1ccc(C(=O)n2ccc3ccc(-c4ccc5ccn(Cc6ccccc6)c5c4)cc32)cc1	/	/	i	/	/	/
CC(C)c1cc(C(C)C)c(S(=O)(=O)N2CCC(C(=O)NCc3cccs3)CC2)c(C(C)C)c1	/	/	i	/	/	/
Cc1cccc(/C=N/n2c(COc3ccccc3)n[nH]c2=S)c1	i	29%	i	0%	1%	1
CCOC(=O)CNC(=O)CSc1nnc(-c2ccccc2)n1CC	/	/	i	/	/	/
O=S(=O)(c1ccccc1F)n1c(CN2CCOCC2)nc2ccccc21	/	/	i	/	/	/
COc1ccc([C@H]2CC(=O)C=C(c3ccc4ccccc4c3)C2)cc1OC	i	16µM*	i	0%	10%	0
Cc1ccc2nc(-c3ccc(NS(=O)(=O)c4ccc(F)c(F)c4)cc3)sc2c1	i	25µM*	i	-12%	-27%	-3
O=C(C[n+]1ccccc1Cl)c1ccc(I)cc1	/	/	/	/	14%	/
CC12CCC(C(=O)Nc3ccc(Cl)cc3)([C@H](Br)C1=O)C2(C)C (some centres not stated)	?	?	i	3%	21%	1
N/C(=N\OC(=O)c1ccc(Br)o1)c1ccccn1	i	14µM*	i	-1%	0%	-2
COc1cccc(-c2nc(C(=O)NCC3CCCO3)cc3c2[nH]c2ccccc23)c1 (configuration not stated)	i	20µM*	i	-12%	?	1
CC1=C(C)CC2C(C1)C(=O)c1ccc(Br)cc1S2(=O)=O (configuration not stated)	i	5µM*	i	-6%	-3%	0
CCCSc1nc(NCc2ccco2)c2c3c(sc2n1)COC(C)(C)C3	i	20µM*	?	-8%	3%	2
C=CCNC(=S)NC(=O)c1ccc(C)c(Br)c1	10µM*	?	i	-2%	-1%	-4
CCc1ccc2nc(N(Cc3cccnc3)C(=O)Cc3ccccc3)sc2c1	i	28µM*	i	/	/	/
O=C(Nc1cccc(F)c1)N1CCc2nc(NCc3cccc(Oc4ccccc4)c3)ncc2C1	i	16µM*	i	/	7%	-2
Cc1cc(Cl)nc2nc(Cl)ccc12	/	/	/	/	-4%	/
CCN1C(=O)[C@H]2[C@@H](c3ccc(-c4ccc(Cl)c(Cl)c4)cc3)N[C@@](C)(C(=O)OC)[C@H]2C1=O	i	20µM*	32µM*	0%	-9%	-1
